Several values for one entry are separate records, joined by “and”; a condition that tells them apart may be missing. Equal entries are not always repeated. Compounds without any hit were thinned out: in the full panel of roughly 79,000, 15% have a hit. Values without a mark were called inactive. Activity calls are given as the source filed them. Cut-off read from the data, not from the text of the source: active = growth inhibition above about 70%; inactive = the rest.
Assays:
[1] = NCI Yeast Anticancer Drug Screen. Data for the rad50 strain (AID 155);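 note: 0% = growth of vehicle-only cultures of the same strain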; details: S. cerevisiae rad50 strain growth inhibition; at 50.0 µM; hits give high values
Procedure, shortened: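 Compounds were tested on a yeast strain with an engineered DNA damage repair alteration; the reported value is growth inhibition normalised to vehicle treatment.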

[2] = NCI Yeast Anticancer Drug Screen. Data for the mec2-1 strain (AID 157); details: S. cerevisiae mec2-1 strain, at 50.0 µM, hits give high values
Procedure, shortened: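 Each compound was tested on mec2-1 yeast, a strain altered in DNA damage repair or cell cycle control. Growth inhibition is reported relative to vehicle.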

[3] = NCI Yeast Anticancer Drug Screen. Data for the sgs1 mgt1 strain (AID 161);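 note: 0% = growth of cultures given vehicle only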; details: S. cerevisiae sgs1 mgt1 strain, at 50.0 µM, hits give high values
Procedure, shortened: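 Mutant yeast exposed to compound; growth scored against vehicle-only wells.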

[4] = NCI Yeast Anticancer Drug Screen. Data for the cln2 rad14 strain (AID 165);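 note: 0% = growth equal to vehicle treated cultures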; details: S. cerevisiae cln2 rad14 strain, at 50.0 µM, hits give high values
Procedure, shortened: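 Test compounds were added to cln2 rad14 yeast cultures; inhibition of growth was then determined by comparison with vehicle treatment.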

[5] = NCI Yeast Anticancer Drug Screen. Data for the bub3 strain (AID 167); details: S. cerevisiae bub3 mutant strain, at 50.0 µM, hits give high values
Procedure, shortened: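 Growth of a checkpoint-deficient yeast mutant is measured after compound exposure. Values represent inhibition relative to vehicle.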

[6] = NCI Yeast Anticancer Drug Screen. Data for the mlh1 rad18 strain (AID 175); details: S. cerevisiae mlh1 rad18 strain growth inhibition; at 50.0 µM; hits give high values
Procedure, shortened: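 Inhibition values reflect reduced growth of mutant yeast versus vehicle-treated controls following compound exposure; the mutations affect DNA damage repair.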

SMILES	growth inhibition [1]	growth inhibition [2]	growth inhibition [3]	growth inhibition [4]	growth inhibition [5]	growth inhibition [6]
CC1(C(=O)O)C2[Se]c3[se]ccc3C2C1(C)C(=O)O (configuration not stated)	-3.45%	-12.7%	-3.5%	-12.2%	1.8%	-4.55%
CS(=O)(=O)OC1C2CC(C1OS(C)(=O)=O)C(c1ccccc1)C2C(=O)O (configuration not stated)	25%	21%	31.4%	12.2%	-1.85%	34.2%
NNC(=O)c1ccc(O)cc1	1.15%	-2.65%	-13.3%	-17.4%	-0.05%	18.2%
CC1(C)CN=C(Nc2ccc(F)c(F)c2)S1	4.3%	3.8%	12.1%	15.3%	-12.8%	-19.6%
COc1ccc2nc3ccccc3c(NCCCCCCN(CCCl)CCCl)c2c1	88.2% (active)	79.1% (active)	80.8% (active)	86.3% (active)	48.4%	82.9% (active)
CC(=O)OC1OC(CS[As](C)CCO)C(OC(C)=O)C(OC(C)=O)C1OC(C)=O (configuration not stated)	12.8%	-16.9%	-15.3%	-8%	-0.85%	-9.55%
CC(C)(C)C(=O)CC(=O)C(C)(C)C.[Cl][Sb]1([Cl])[c]2ccccc2Cc2cccc[c]21	-1.05%	23.9%	20.1%	-13.8%	0.75%	8.95%
CC(=O)Oc1ccc(C=C(C#N)C#N)cc1	40.6%	6.6%	12.4%	-7.1%	2.05%	14.9%
O=C(Cc1ccccc1)OCc1ccco1	6.9%	-23.9%	-30%	-41.5%	13.4%	-4.7%
CCNC(Cc1ccccc1)c1ccco1 (configuration not stated)	-2.35%	-12.1%	-15.5%	18.8%	-10.2%	12.5%
O=C(O)c1cc(C(=O)O)cc(S(=O)(=O)F)c1	13.5%	3.75%	19.6%	10.6%	-4.05%	7.5%
CCNC(=O)C(C)Br (configuration not stated)	19.4%	13.1%	23.5%	-3.55%	6.5%	23.9%
CCOP(=O)(CSCCC1(C)NC(=O)NC1=O)OCC (configuration not stated)	8.6%	-9.7%	23.9%	2.65%	7.2%	7.45%
Nc1ccncc1	4.35%	-5.45%	10%	10.9%	-2.55%	4.45%
CC1CCC2NCCNC2C1 (configuration not stated)	2.45%	6.65%	-8.9%	5.35%	0.65%	23.4%
O=C(Cl)c1cc([N+](=O)[O-])cc([N+](=O)[O-])c1	48.1%	26.1%	45.9%	-10.2%	-1.6%	46.6%
N.N.N.O=N[O-].O=N[O-].O=N[O-].[Co+3]	-2.05%	9.65%	-6.25%	18.6%	6.5%	-10.4%
O=C(O)C(F)(F)C(F)(Cl)C(F)(F)C(F)(Cl)C(F)(F)C(F)(Cl)C(F)(F)Cl (configuration not stated) (tested in a mixture with another compound)	8.45% and 43.4%	28.8% and 18.4%	37.4% and 41.1%	9.7% and 27.6%	-2.15% and -2%	35.5% and 30.5%
O=C(Nc1ccccc1)C(Cl)(Cl)Cl	-10.1%	-25.8%	11.1%	-10.2%	-9.8%	19.8%
CCCN(CCC)C(=O)CCl	-4.55%	5.2%	5.85%	3.3%	-4.55%	9.4%
N#CC(C#N)=Cc1cccc(C=C(C#N)C#N)c1	-0.55%	-3.65%	12.9%	8.3%	0.65%	-24.6%
CCOP(=S)(OCC)OCC1OC(OC)C2OC(C)(C)OC12 (configuration not stated)	-26.2%	1.9%	-2.45%	-35.4%	11.8%	4.4%
COc1cccc(C=O)c1OC	15.8% and 43.1%	2.2% and 24.1%	4.2% and 20.9%	27.1% and -7.95%	3.5% and 12.7%	47% and 37.1%
CCCCCCCCCCCCCCCCCCC[As](=O)(O)CCCCCCCCCCCCCCCCCCC	46.2%	19.2%	23.4%	-2.2%	13.4%	30.4%

SMILES	growth inhibition [1]	growth inhibition [2]	growth inhibition [3]	growth inhibition [4]	growth inhibition [5]	growth inhibition [6]
CS[P+]1(C)C=C(N2CCOCC2)CC1 (configuration not stated)	37.4%	15.2%	0.6%	-8%	8.8%	10.3%
CCOC(=O)NP(=O)(Nc1ccccc1)Nc1ccccc1	21.2%	-8.05%	-3.5%	5.7%	-5.1%	-5%
S=c1sc(-c2ccc(Cl)cc2)c[se]1	4.45%	3.85%	-13.3%	-33.2%	1.7%	-5.05%
NC(N)=NOCC[C@@H](N)C(=O)O	-0.5%	-3.7%	8.85%	20.2%	1.4%	11.7%
CCOC(=O)C(CCc1ccc(N(CCCl)CCCl)cc1)(NC(C)=O)C(=O)OCC	1.5%	-32.6%	8.65%	-4.35%	-16.8%	-39.9%
C[N+](C)(C)CCNP(=O)(Oc1ccccc1)c1ccccc1 (configuration not stated)	4.15%	5.55%	-22.5%	1.35%	-1.55%	21.6%
O=P(O)(O)SP(=O)(O)O.[Co]	22.2%	6.9%	11.2%	-8.9%	-12.8%	14.2%
CNC1(c2ccccc2)CC1	24.9%	-12.2%	0.95%	-60.9%	15.2%	-7.05%
O=C(CC(=O)C(F)(F)F)c1cccs1.[Fe]	22.1% and 27.1%	34.8% and 30.1%	33.2% and 28.4%	11.2% and 10.8%	20.9% and 21.2%	48.2% and 42.5%
C1=C/CCC2NC2C/C=C/CCC/1 (configuration not stated)	-6.8%	-20.4%	-10.6%	-18.4%	-22.8%	-19.6%
CCCC(=O)OCC[N+](C)(C)C	-1.35% and 12.7%	-21.9% and -18.6%	-10.7% and 25.4%	18.9% and 5.95%	-12.1% and 6.6%	4.05% and 18.2%
NCCCP(c1ccccc1)c1ccccc1	0.3%	0.4%	-5.65%	8.7%	-1.7%	10.6%
CSc1nsc(-c2ccccc2)[s+]1	13%	-11.6%	2.95%	-74.5%	-9.2%	18%
O=NN(CS(=O)(=O)O)c1ccccc1	-5.9%	-3.05%	-1.6%	-29.2%	6.4%	0.4%
COc1ccc2c(c1O)CNCC2c1ccc(O)cc1O (configuration not stated)	0.6%	-12%	-7.25%	-11.9%	-24.8%	-2%
NC1C[S][Sn][O]C1=O (configuration not stated)	14.2%	14.3%	3.2%	-21.4%	4.9%	14.6%
NCCN.O=N[O-].O=N[O-].O=N[O-].O=N[O-].[Co+3].[K+]	-1.1%	4.05%	14.4%	12.3%	3.6%	2.1%
O=C(O)c1ccc([As](=O)(O)O)cc1	-16.6%	4.3%	17.3%	-35.2%	-18.8%	-4.8%
NNC(=S)NN	4.95%	4.3%	1.7%	-15.4%	-2.6%	35.6%
COP(=O)(O)NC(C)=O	13.7%	-23.9%	8.85%	-64.5%	9.45%	-8.4%
CCOC(CNCc1cccnc1)OCC	-20.7%	-10.6%	-23.6%	5.9%	-13.7%	-17.3%
CN(C)c1ccc(SC(Cl)(Cl)Cl)cc1	-0.95%	-14.2%	-0.1%	-43.9%	3.4%	-4.75%
O=C1/C(=C\c2cc3ccccc3c3ccccc23)N2CCC1CC2	11.1%	-10.2%	-12%	-7.35%	-3.1%	1%
